# Among all 4,100 compounds or so, about 1,600 (39%) were called active. Inconclusive results (about 25%) are left out. Some of the results follow. Unmarked numbers belong to inactive results. Calls come from the whole dose curve; as a rule, active = well fitted inhibition curve with a large enough effect; inconclusive = small, poorly fitted or top-dose-only effect; inactive = no such curve, though single readings can be large or run the other way.
# Assay: qHTS Validation assay for Inhibitors of Plasmodium falciparum Dd2 growth in vitro; note: nearly all actives have a fitted effect of over 70% in size
# Settings: P. falciparum Dd2 in RBCs, SYBR Green growth, 72 h; series mostly up to 28.7 µM; activity change, negative = inhibition: at the top concentration
# Text: Malaria, a parasitic disease spread to humans through the bite of a Plasmodium infected Anopheles mosquito, continues to be a global health burden affecting millions of people, with an estimated 228 million cases and 405,000 deaths in 2018. Concerns about safety and limitations of current antimalarial treatments strongly emphasize the need to develop new therapeutic options. The scarce number of chemotypes and validated drug targets with efficacy against the liver stage, have hindered development of new antimalarials. To address this, a chemoprophylactic drug discovery effort was conducted through a combined phenotypic high-throughput asexual blood stage and liver stage screen, providing a robust foundation to identify liver-stage active lead chemotypes. Compounds were initially screened against Plasmodium falciparum Dd2 strain parasites using a in vitro SYBRGreen-1 based 72 hr proliferation assay to identify novel chemotypes to advance to liver stage assays. NIH/NCATS Early Translation Branch Assay Submitter (PI): Anton Simeonov Ph.D.
# […] Assay Protocol: PROTOCOL TABLE (as described by Inglese et al., 2007) SEQUENCE No. (e.g., 1, 2, 3, etc.); PARAMETER (e.g., Cells, Incubation, Reagent, etc.); VALUE; DESCRIPTION SEQUENCE, Parameter, Description 1; Reagent; 3 uL complete malaria growth medium, 1536 TC treated Black clear bottom plate 2; Controls; 23 nL positive control artesunate (300 nM final) to column 1; Neutral control DMSO to columns 2-4 3; Compound; 23 nL of compounds in dose response concentration (29 uM to 0.5 nM final) 4; Reagent; 5 uL malaria infected red blood cells (2.5% hematocrit final, 0.3% parasitemia 5; Time; 72 hours at 37C (5% O2, 5% CO2, 90% N2; 95% Rh) 6; Reagent; 2 uL lysis buffer/SYBRGreen-1, 25 sec shake immediately following dispense 7; Time; ~16 hours at 37C (5% O2, 5% CO2, 90% N2; 95% Rh) 8; Detector; EnVision (PerkinElmer) bottom read at 485/14nm excitation and 535/25 nm emission NOTES (numbers refer to sequence above): 1; Complete Malaria Growth Media: 1X RPMI-1640 w/L-glutamine, 5.5g/L Albumax II, 367 uM Hypoxanthine, 25 mM HEPES, 0.25% Sodium Bicarbonate, 35 uM Gentamicin sulfate 2; Controls were added using the Kalypsis Pintool (Wako USA) equipped with 1536 pinhead 3; Compounds were added in a 7-point, titration with a high final concentration of 29 uM by Pintool from seven inter-plate titrations of library plates and two DMSO control plates at the beginning and end (see Yasgar et al., 2008). 4; Red blood cells infected with Plasmodium falciparum Dd2 parasites were used. 6; Lysis buffer: 20 mM Tris-HCl, 10 mM EDTA, 0.16% Saponin, 1.6% Triton-X, 10X SYBR Green. REFERENCE: Inglese J, Shamu CE, Guy RK. 2007. Reporting data from high-throughput screening of small-molecule libraries. Nat Chem Biol. doi:10.1038/nchembio0807-438 Yasgar A, Shinn P, Jadhav A, Auld D, Michael S, Zheng W, Austin CP, Inglese J, Simeonov A. 2008. Compound Management for Quantitative High-Throughput Screening. J Lab Autom 13:79-89. doi:10.1016/j.jala.2007.12.004
# % is set by controls: 0 for no effect and ±100 for the full control effect; potency is the fitted concentration of half-maximal effect.
Compound,Potency,"activity change, negative = inhibition"
CC(C)n1nc(OC(C)(C)C(=O)NCCc2cccnc2)c2cc(CN3CCOCC3)ccc21,–,-3.54%
COc1ccc(-n2c(/C=C(\C)O)nc(=O)c3c(C)cc(C)nc32)cc1,3.35 µM (active),–
CN(C)c1cc(=O)c2ccnc(N3CCN(c4ccccn4)CC3)c2o1,–,12.8% [at 43.1 µM]
Cc1ccc(-c2ccc(=O)n(CC(=O)Nc3ccc(C(C)C)cc3)n2)cc1,–,20.7%
Cc1csc2nc(COc3ccc(NC(=O)COc4ccccc4F)cc3)cc(=O)n12,–,7.07%
COc1cccc(-c2c(C#N)c(N)nc3c2c(C)nn3-c2ccccc2)c1O,1.5 µM (active),–
COc1cc(NC(=O)Cn2c(=O)n(CC3CCC(C(=O)NCCc4ccccc4)CC3)c(=O)c3ccccc32)cc(OC)c1 (stereo unspecified),5.96 µM (active),–
Cc1noc(C)c1-c1cc2c(cc(C)n2CCN(C)C)c(Nc2ccn(C)n2)n1,13.7 µM (active),–
O=C([C@@H]1C[C@H](Oc2cccnc2)CN1C(=O)NCCc1ccccc1)N1CCOCC1,–,22.2%
O=C([C@@H]1C[C@H](F)CN1C(=O)Nc1cccc(Cl)c1)N1CCCCC1,–,9.66%
Cc1nnc([C@H]2CCN(Cc3c[nH]c4ccccc34)C2)o1,–,-16.6% [at 57.5 µM]
Nc1nc(C2CC(NC(=O)c3csc4c3CCCC4)C2)cc(=O)[nH]1 (stereo unspecified),–,19.5%
Cc1cccc(NC(=O)CCN2CCN(c3ccccc3F)CC2)c1,–,18.2%
C#CCN1c2ccccc2Sc2cccnc21,6.68 µM (active),–
O=C1NCCCCCCN(C(=O)C2CCC2)[C@H]2C[C@H](c3nc(-c4cccnc4)no3)C[C@@H]12,–,3.93%
c1ccc2c(NCCc3c[nH]c4ccccc34)c3ccccc3nc2c1,1.88 µM (active),–
Cc1ccc(NC(=O)CCS(=O)(=O)c2ccc(Br)cc2)c(C)c1,–,40%
COc1ccccc1NC(=O)N1CCOc2ccc(CN3CCc4ccccc4C3)cc2C1,2.37 µM (active),–
COCc1nc2nc(-c3ccccc3)c(Nc3ccc(F)cc3)cc2n1C,–,-2.2% [at 43.1 µM]
Cc1sc2nc(-c3ccccn3)[nH]c(=O)c2c1-c1ccccc1,13.3 µM (active),–
CN(Cc1ccc(-c2ccccc2)cc1)C(=O)C1CC1,–,11.1% [at 43.1 µM]
Cc1cc(C)c(CNC(=O)c2cc(-c3cccnc3)cc3c2OCCN3C(C)C)c(=O)[nH]1,19.3 µM (active),–
CC(O)CNCCNCc1c(OCc2ccccc2)ccc2ccccc12 (stereo unspecified),8.41 µM (active),–

Compound,Potency,"activity change, negative = inhibition"
COC[C@@H]1CN(Cc2ccc(OC)c(C)c2)C[C@H]1C(=O)N(C)C,–,5.52%
CCCS(=O)(=O)NCCc1ncc(C)n1C(C)C,–,-51.1%
Cc1ccc(NC(=O)c2c(C)oc3ccc(O)c(CN4CCCCCC4)c23)cc1,2.11 µM (active),–
N#Cc1nc(Nc2cc(F)cc(F)c2)c2ncn(CC(F)F)c2n1,4.73 µM (active),–
COCc1ccc2c(c1)c(OC(C)(C)C(=O)NCC1CCOCC1)nn2Cc1cccnc1,–,22.6%
CC(C)(C)C(=O)NC(=S)Nc1ccccc1N1CCCC1,–,-6.71%
Cc1c(O)c(CN2CCCCC2)cc2c1oc(=O)c1ccccc12,0.75 µM (active),–
CCn1nccc1C(=O)N1CCCC(n2cc(-c3nc(-c4ccccc4)no3)nn2)C1 (stereo unspecified),–,12.5%
COc1ccc(CN[C@@H]2C=C[C@@H](c3c(C)nn(-c4ccc(OC)cc4)c3C)C2)cc1,4.85 µM (active),–
COCCNc1nc2cc(C(=O)N3CC[C@H](CO)[C@@H](O)C3)ccc2n1C,–,19%
COCc1cc(=O)n(CC(=O)NCc2cccc(OC)c2)c(N2CCOCC2)n1,–,3.01%
CC1(CCCCN2CCOCC2)COc2ccc(C(=O)Nc3ccc4[nH]ccc4c3)cc2N1 (stereo unspecified),–,2.89%
CCc1ccccc1CN1CCC(CO)(CN2CCCC2)CC1,–,0.298%
COc1cccc(CN2CCC3(C2)NC(=O)c2ccccc2CO3)c1 (stereo unspecified),–,1.2% [at 43.1 µM]
CCCC1=Nc2cc(C(=O)NCCCN3CCCCC3CC)ccc2Sc2ccc(C)cc21 (stereo unspecified),9.44 µM (active),–
Cc1cccc(N2CCN(c3cccc(C)c3)C2c2cccnc2)c1,5.96 µM (active),–
CCCC1c2nccn2CCCN1C(=O)c1cnco1 (stereo unspecified),–,16.6%
O=C(CCl)N(c1ccccc1)c1c[nH]c2ccccc12,2.11 µM (active),–
O=c1n(-c2ccc(Cl)cc2)nc2n1CCN(Cc1cccc3ccccc13)C2,–,33.4%
COc1ccc(O)c(C(=O)c2cnc3c(c2)c(-c2ccc(F)cc2)c(C#N)c(=O)n3C)c1,5.96 µM (active),–
CCN1CCN(c2ccc(Nc3ccnc4ccccc34)cc2)CC1,1.06 µM (active),–
Cc1n[nH]c(=S)n(/N=C/c2cccs2)c1=O,–,16.4%
COc1ccc(CC(=O)NCc2ccccn2)cc1OC,7.5 µM (active),–

# From PubChem BioAssay AID1347416 (National Center for Advancing Translational Sciences (NCATS), 2020)
